Values without a mark were called inactive. Activity calls are given as the source filed them. Calls follow the shape of the full dose curve.
% is scaled to controls: 0 for no effect and ±100 for the full control effect.

The experiment is described as follows: qHTS assay to identify small molecule agonists of the sonic hedgehog signaling (Shh) pathway (AID 1259368).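 Also: NIH/3T3-derived 3T3Gli1-Luc cells carrying a stable Gli1-driven firefly luciferase reporter; nearly all actives have a fitted effect of over 15% in size.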 The conditions noted are these: NIH/3T3 Gli1-Luc reporter, luciferase, 24 h, hits give high values; series mostly up to 92.4 µM. The text has this: National Center for Advancing Translational Sciences [NCATS]
NIH Chemical Genomics Center [NCGC]
U.S. Environmental Protection Agency [EPA]
National Institutes of Environmental Health Sciences [NIEHS]
National Toxicology Program [NTP]
The sonic hedgehog (Shh) pathway is essential for normal embryonic development. Dysregulation of the Shh pathway can cause severe developmental defects in organs. Therefore chemicals that interfere with the pathway are potential developmental toxicants. A cell line designated 3T3Gli1-Luc (DMB/OARSA/CFSAN/FDA, Laurel, MD), a NIH/3T3 derived clone containing stably integrated Gli1-Luc reporter is used to detect chemical interference of the Shh pathway, by changes in the expression of the firefly Luc gene under the control of the Gli1 transcriptional response element. This cell line was used to screen Tox21 libraries for identifying and prioritizing the potential developmental toxicants that interfere Shh pathway.
3T3 Gli1-Luc cells were dispensed at 2,000 per well in 5uL of culture medium into white solid bottom 1536-well plates (Greiner Bio-One, Monroe, NC) using a Multidrop Combi (Thermo Scientific, Waltham, MA) dispenser. The assay plates were incubated at 37 C and 5% CO2 for 4hr, and then 23nL of compounds dissolved in DMSO and positive control were transferred using a Pintool station (Wako, San Diego, CA). The assay plates were incubated at 37C and 5% CO2 for 24hr. For luciferase read, 4uL of Amplite Luciferase reporter gene assay reagent (AAT Bioquest, Inc. Sunnyvale, CA) was added to each well of the assay plates using Flying Reagent Dispenser (FRD, Aurora Discovery, San Diego, CA) and incubated at room temperature for 30min. The luminescence signal was measured using a ViewLux plate reader (Perkin Elmer, Shelton, CT).
In the case of `CCCCCCCCCCCCCCBr`, the outcome was inactive.

With `CCC(C)SSC(C)CC` (stereo not given), the result was inactive. For the compound `CC(C)OCCO`, the compound was called inactive. On the same count and under the same terms, to `C[n+]1ccccc1/C=N/O` belongs “inactive”.

As for `N=C(N)N`, the result was inactive. The same measure, in the same setting: to `CN(C)c1cc(NC(=O)CNC(C)(C)C)c(O)c2c1C[C@H]1C[C@H]3[C@H](N(C)C)C(=O)C(C(N)=O)=C(O)[C@@]3(O)C(=O)C1=C2O` belongs “inactive”; to `CC(C)(C)OC=O`, “inactive”; to `CCc1ccc(CC)cc1`, “inactive”. Consider `O=C(O)CCCCCCCCCC(=O)O`, for which the outcome was inactive. The same measure, in the same setting: to `O=C(OOC(=O)c1ccccc1)c1ccccc1` belongs “inactive”. For `O=C(O)P(=O)(O)O`, the outcome was inactive. Same read-out and setting: to `COC(=O)N/N=C/c1c[n+]([O-])c2ccccc2[n+]1[O-]` belongs “inactive”; to `CC(C)C(C)C`, “inactive”. Regarding `CC(C)CC(O)Cc1ccccc1` (stereo not given), the compound was classed as inactive. As to `Cc1cccc(N)n1`, the compound was classed as inactive.

Regarding `CCCC(=O)C(CC)Sc1ccoc1C` (stereo not given), the outcome was inactive.

Consider `O=C1c2ccccc2C(=O)N1CO`, for which the compound was classed as inactive. On the same count and under the same terms, the value for `CC(=O)Nc1ccc(S(=O)(=O)Nc2cc(C)on2)cc1` was “inactive”; that for `N=C(N)S(=O)O` was “inactive”. On the same count and under the same terms, the value for `Nc1nc(Cl)cc(Cl)n1` was “inactive”. Take `O=C(c1ccccc1)c1cccc(O)c1`: the call was inactive.

As to `O=C(O)/C=C(\CC(=O)O)C(=O)O`, the compound was classed as inactive. The same measure, in the same setting: the value for `CN1CCN(C(=O)C2CCCCC2)CC1` was “inactive”.

Consider `C=CCN1CCc2nc(N)sc2CC1`, for which the outcome was inactive. On the same count and under the same terms, to `C=CC(C)(CCC=C(C)C)OC(=O)C(C)C` (stereo not given) belongs “inactive”. On to `CC(=O)SC[C@@H](C)C(=O)N1CCC[C@H]1C(=O)N[C@@H](Cc1ccccc1)C(=O)O`, for which the compound was called inactive. Same read-out and setting: to `CC(C)(O)c1ccc(C(C)(C)O)cc1` belongs “inactive”; to `CN(C)CCC[C@@]1(c2ccc(F)cc2)OCc2cc(C#N)ccc21`, “inactive”; to `C=CC(=O)OCCOCCOCC`, “inactive”. As to `O=C[C@@H](O)[C@H](O)[C@H](O)CO`, the compound was classed as inactive. The same measure, in the same setting: to `CC1(C)S[C@@H]2[C@H](NC(=O)Cc3ccccc3)C(=O)N2[C@H]1C(=O)O` (tested in a mixture with another compound) belongs “inactive”; to `CC(C)(C)C(=O)CCc1ccc(Cl)cc1`, “inactive”; to `CC[C@@]1(c2ccccc2)NC(=O)N(C)C1=O`, “inactive”. As for `C=COCCCCO`, the call was inactive.

As for `CC(=O)Nc1ccc(OCCOCCOc2ccc(NC(C)=O)cc2)cc1`, the outcome was inactive. As for `CC(=O)OCC(=O)[C@@]1(O)CC[C@H]2[C@@H]3CCC4=CC(=O)C=C[C@]4(C)[C@H]3[C@@H](O)C[C@@]21C`, the compound was classed as inactive. Take `N=C(N)N1CCc2ccccc2C1`: the activity change is 0.863% [at 8.39 µM]. Consider `CCCc1ncc(C(=O)O)s1`, for which the compound was called inactive. On the same count and under the same terms, to `CN(C)CCc1c[nH]c2ccc(C[C@H]3COC(=O)N3)cc12` belongs “inactive”; to `COC(=O)c1ccc(C(=O)O)cc1`, “inactive”.

The values above are taken from PubChem BioAssay (Tox21).
